Source: PubChem BioAssay
Most compounds without a hit are left out; they make up all but 3.4% or so of the library.
ADAM10 inh = inhibitors of human ADAM10. 370,000 tested, 0.62% active. O14672. recombinant ADAM10, EDANS/DABCYL FRET peptide cleavage, 3 h. inhibition, % at 7 µM;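 active = inhibition above a per-campaign cutoff equal to the mean of compounds falling between control-based bounds plus 3 SD, cut at about 20% in these data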
Target sequence (O14672 214-748 limits assumed): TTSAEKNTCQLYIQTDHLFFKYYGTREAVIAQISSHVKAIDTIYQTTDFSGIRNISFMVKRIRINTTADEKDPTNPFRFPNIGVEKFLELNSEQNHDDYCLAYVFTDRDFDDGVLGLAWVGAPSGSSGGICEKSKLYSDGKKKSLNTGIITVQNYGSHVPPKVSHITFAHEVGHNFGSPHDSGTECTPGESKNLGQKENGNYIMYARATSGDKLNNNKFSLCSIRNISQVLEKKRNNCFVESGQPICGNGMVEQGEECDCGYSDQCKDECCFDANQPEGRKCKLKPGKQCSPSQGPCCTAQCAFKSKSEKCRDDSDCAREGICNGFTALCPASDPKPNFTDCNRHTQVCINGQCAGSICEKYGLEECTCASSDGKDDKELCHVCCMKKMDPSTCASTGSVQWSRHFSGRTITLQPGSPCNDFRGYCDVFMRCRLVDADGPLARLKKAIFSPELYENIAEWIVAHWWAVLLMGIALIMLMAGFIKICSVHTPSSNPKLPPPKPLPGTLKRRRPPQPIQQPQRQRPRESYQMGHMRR
PLC-beta3 inh = inhibitors of human phospholipase C beta3; Q01970; Purified PLC-beta3, fluorogenic substrate, fluorescence; inhibition, % at 12.2 µM; 370,000 tested, 0.18% active; in the data active = inhibition above about 11%
proKLK7 act = proKLK7 (human) activation, primary screen; P49862; purified proKLK7, EDANS-DABCYL substrate fluorescence; 100% is mature enzyme control, 0% vehicle; activation, % at 7 µM; 370,000 tested, 0.9% active; AID 652039;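 active = activation above the mean of all tested compounds plus 3 SD, computed per campaign excluding outliers beyond control limits, cut at about 13% in these data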
PLC-gamma1 inh = blocks human PLC-gamma1 enzyme activity | AID 720700 | 370,000 tested, 0.84% active | P19174 | inhibition, % at 12.2 µM | purified PLC-gamma1, fluorogenic substrate, fluorescence; in the data active = inhibition above about 9.5%
ADAM17 inh = inhibitors of human ADAM17; recombinant ADAM17, EDANS/DABCYL FRET peptide cleavage; 370,000 tested, 0.83% active; inhibition, % at 6.95 µM; AID 720648;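 active = inhibition above the mean of compounds lying between control limits plus 3 SD, set per campaign, cut at about 8.5% in these data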
HGIII-sPLA2 inh = Inhibits HGIII-sPLA2 liposome hydrolysis, primary screen | inhibition, % at 12.2 µM | AID 743126 | Q9NZ20 | 370,000 tested, 0.56% active | QFRET BODIPY PC-A2 liposome hydrolysis, fluorescence;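 active = inhibition above mean plus 3 SD of compounds lying within the high and low control bounds, cut at about 19% in these data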
hGIII sPLA2 conf = human GIII-sPLA2 inhibition, confirmation. recombinant hGIII-sPLA2, BODIPY PC-A2 QFRET fluorescence. inhibition, % at 12.2 µM. 2,000 tested, 34% active. AID 743280. shares compounds with HGIII-sPLA2 inh;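 active = mean inhibition across triplicates above the hit cutoff set in the earlier primary screen, cut at about 19% in these data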
535nm interf = optically interferes with 535nm fluorescence in sPLA2 counter-screen. shares compounds with HGIII-sPLA2 inh. BODIPY FL product fluorescence interference, QFRET. inhibition, % at 12.2 µM. 2,000 tested, 8.5% active;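 active = average inhibition above the solvent-only control mean plus 3 SD, cut at about 6% in these data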
BODIPY interf DR = 535nm optical interference dose response, HGIII-sPLA2 counter-screen; shares compounds with HGIII-sPLA2 inh; BODIPY FL product fluorescence interference, cell-free; IC50, µM; 240 tested, under 10 active; AID 743455;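 active = IC50 at or below 10 µM; inactive = IC50 above 10 µM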
Of the large screens only hits and unclear results are named; the others gave an inactive call (follow-up assays come after a bar, where shown).

O=C(NCCc1ccccc1)OCc1cn(-c2c(F)cccc2F)nn1	none
Cc1[nH]c2ccccc2c1/C=N/NC(N)=S	HGIII-sPLA2 inh 21 | hGIII sPLA2 conf inactive | 535nm interf inactive
COc1ccc(C(C(=O)N(C)C2CCCC2)N(Cc2ccc(F)cc2)C(=O)c2csc3ccc(Cl)cc23)cc1OC (configuration not stated)	none
N#CC12C(=O)NC(=O)C1(C#N)C21CCCC1 (configuration not stated)	HGIII-sPLA2 inh 21.8 | hGIII sPLA2 conf inactive | 535nm interf inactive
C=CCN1[C@@H](C)COc2cc(N3CCSCC3)ccc2S1(=O)=O	none
COc1ccc(NC(=O)N2CCCCC2c2cccnc2)cc1 (configuration not stated)	HGIII-sPLA2 inh 22.5 | hGIII sPLA2 conf inactive | 535nm interf inactive
CC(C)c1ccc(C2NC(=S)NC3=C2C(=O)CCC3)cc1 (configuration not stated)	HGIII-sPLA2 inh 24.2 | hGIII sPLA2 conf inactive | 535nm interf inactive
Nc1[nH]n(-c2ccccc2)c(=O)c1N=Nc1ccccc1	HGIII-sPLA2 inh 23.0 | hGIII sPLA2 conf 33.3 | 535nm interf 6.3
Fc1ccc(NC(=S)Nc2nccs2)cc1	HGIII-sPLA2 inh 23.2 | hGIII sPLA2 conf 28.4 | 535nm interf inactive | BODIPY interf DR inactive
COc1ccc(NC(=O)COC(=O)c2ccc(S(=O)(=O)N3CC(C)CC(C)C3)cc2)cc1OC (configuration not stated)	none
CCNc1nc(NCC)nc(OCCOC(=O)Nc2ccccc2)n1	HGIII-sPLA2 inh 19 | hGIII sPLA2 conf inactive | 535nm interf inactive
CCC(C)NC(=O)C1CCN(S(=O)(=O)c2ccc3c(c2)CC(C)N3C(C)=O)CC1 (configuration not stated)	none
Cc1cc(NC(=O)C(C)C)ncc1NC(=O)c1ccco1	HGIII-sPLA2 inh 20 | hGIII sPLA2 conf inactive | 535nm interf inactive
N#Cc1ccc(C23OCCN2CCn2c3c3ccccc3[n+]2[O-])cc1 (configuration not stated)	none
S=c1[nH]cc(-c2ccc(Cl)cc2)n1Cc1ccccc1	HGIII-sPLA2 inh 24.3 | hGIII sPLA2 conf inactive | 535nm interf inactive
CS(=O)(=O)OC12CCCN(C1)/C(=C/c1ccc(Cl)cc1)C2 (configuration not stated)	none
COC(=O)[C@@H]1C(c2c(OC)cc(OC)cc2OC)=NO[C@H]1C(=O)OC	HGIII-sPLA2 inh 20 | hGIII sPLA2 conf inactive | 535nm interf inactive
COC(=O)C[C@H]1CC[C@@H]2[C@@H](COc3ccc(NC(=O)c4ccno4)cc3C(=O)N2C)O1	HGIII-sPLA2 inh 20.1 | hGIII sPLA2 conf inactive | 535nm interf inactive
Cc1ccccc1-n1c(=S)[nH]c2nc3c(cc2c1=O)COC(C)(C)C3	HGIII-sPLA2 inh 20 | hGIII sPLA2 conf inactive | 535nm interf inactive
CON(C)C(=O)C(C)(C)CC#CCN(CC#Cc1ccccc1)S(=O)(=O)c1ccc(C)cc1	none
C/C(=N\OCC(=O)Nc1nc2ccccc2s1)c1ccccc1	HGIII-sPLA2 inh 19.3 | hGIII sPLA2 conf inactive | 535nm interf inactive
CCOC(=O)[C@]12CCCCC/C=C\1N(Cc1ccc(OC)cc1)C(=O)[C@H]2CC(=O)NCCc1ccccc1OC	none
COC(=O)[C@H]1C[C@@]2(c3ccccc3)c3ccccc3N(S(=O)(=O)c3ccccc3)[C@H]2N1	none
CCCCCn1c(=NC(=O)c2cccnc2)c(C#N)cc2c(=O)n3cccc(C)c3nc21	HGIII-sPLA2 inh 19.7 | hGIII sPLA2 conf inactive | 535nm interf inactive
O=C1C=C(N2CCOCC2)c2ccccc2C1=O	none
O=C(Nc1ccccc1C(F)(F)F)OCCN1C(=O)CCC12CCC(c1ccccc1)CC2 (configuration not stated)	none
CCCCN(CCCNC(=O)Cn1nc(CC)n2c(cc3sc(C)cc32)c1=O)Cc1ccccc1	none
CN(C)S(=O)(=O)c1ccc(Cl)c(C(=O)NCCNC(=O)c2cc(S(=O)(=O)N(C)C)ccc2Cl)c1	HGIII-sPLA2 inh 21 | hGIII sPLA2 conf inactive | 535nm interf inactive
